A selection: hits, their analogues and other compounds. The true share with any hit is near 19%.
HT1080 IDH1KD tx = toxicity to HT-1080 IDH1 knockdown cells (counter line); HT-1080 IDH1 knockdown viability, ATP luminescence, 48 h; Potency, µM (top dose mostly 46.1 µM), for inactives: at the highest dose activity, negative = toxicity, usual class: cytotoxic; AID 686971; hit rate 2% among 360,000;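 also: 0% = DMSO wells and -100% = cell-free medium wells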
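After a 2 h attachment period, IDH1KD HT-1080 cells took pin-transferred compound for 48 h at 37 °C; ATP-based luminescence after 10 min room-temperature reagent incubation reported viability.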
KB-V1 MDR tox = KB-V1 MDR subline cytotoxicity; hit rate 3.4% among 400,000; KB-V1 MDR cells viability, CellTiter-Glo, 72 h; Potency, µM (top dose mostly 46.1 µM), most hits filed as cytotoxic; AID 1347076; also: nearly all actives have a fitted effect of over 60% in size
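Cells of the MDR subline KB-V1 are plated, dosed with compound at multiple concentrations, and incubated 72 h at 37 degrees C; CellTiter-Glo is then added and luminescence read after 10 min.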
DT40 TDP1 no CPT = qHTS for Inhibitors of human tyrosyl-DNA phosphodiesterase 1 (TDP1): qHTS in cells in absence of CPT | DT40 Tdp1-/- hTDP1 cells, no CPT, ATP luminescence, 48 h | Potency, µM (titrated, usually from 46.2 µM), for the others: at the top dose activity change, negative = growth inhibition, hits mostly inhibitors | hit rate 15% among 420,000; also: nearly all actives have a fitted effect of over 55% in size
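No-CPT arm: Tdp1-/-;hTDP1 DT40 cells (400/well) plus compounds, incubated ≥48 hr at 37 °C. Readout CellTiter-Glo luminescence.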
HT1080-NT tox = kills 2HG-producing HT-1080-NT fibrosarcoma cells; HT-1080-NT fibrosarcoma viability, CellTiter-Glo ATP luminescence, 48 h; Potency, µM (highest dose often 46.1 µM), inactives show at the highest dose activity, negative = less viability, usual class: cytotoxic; hit rate 1.6% among 360,000; AID 686970;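 also: NT is the 2HG producing partner of a matched IDH1 knockdown line; 0% = DMSO-treated cells and -100% = media-only wells without cells; nearly all actives have a fitted effect of over 55% in size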
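HT-1080-NT; 750 cells/well; 5% FBS RPMI; 48 h compound, 37 degrees C; CellTiter-Glo luminescence; curve fitting and curve-class assignment.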
KB-3-1 tox = KB-3-1 parental cell cytotoxicity; KB-3-1 viability, CellTiter-Glo ATP luminescence, 72 h; Potency, µM (series often up to 46.1 µM), actives largely listed as cytotoxic; hit rate 1.4% among 400,000; also: nearly all actives have a fitted effect of over 60% in size
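Cytotoxicity in the drug-sensitive parental line KB-3-1 was scored as loss of CellTiter-Glo luminescence following 72 h incubation with compound. Values come from curve fitting of normalized concentration-response data.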
TDP1 cell CPT = growth inhibition of DT40 Tdp1-/-;hTDP1 cells with camptothecin (screen for TDP1 inhibitors); chicken DT40 Tdp1-/-;hTDP1 cells + 20 nM CPT, ATP luminescence, 48 h; Potency, µM (doses to about 46.2 µM), for inactives: top-dose activity change, negative = growth inhibition, most hits filed as inhibitors; hit rate 12% among 420,000; AID 686979; also: nearly all actives have a fitted effect of over 55% in size
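Chicken DT40 Tdp1-/- cells stably complemented with human TDP1 were seeded at 400 cells/well in medium containing 20 nM camptothecin, exposed to pin-transferred compounds, and grown at 37 °C for at least 48 hr. Viability was read as ATP luminescence.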
An asterisk follows results filed as active. Calls follow the shape of the dose curve; as a rule, active = well fitted curve in the direction sought with a large enough effect; inconclusive = small, poorly fitted or top-dose-only effect, or another doubt; inactive = no such curve, though single readings can be large; an effect the other way counts as inactive or inconclusive. Unless noted, % is scaled to controls: 0 for no effect and ±100 for the full control effect; potency is read from the fitted curve at half-maximal effect.

Screening O=C(c1ccc2c(c1)OCO2)c1cn(Cc2ccc(F)cc2)c2ccccc2c1=O returned KB-V1 MDR tox inactive, DT40 TDP1 no CPT inconclusive, KB-3-1 tox inactive and TDP1 cell CPT inconclusive.
Screening CCCN1CNc2c(c(=O)[nH]c(=S)n2CCc2cccc(C)c2C)C1 returned HT1080 IDH1KD tx 13%, DT40 TDP1 no CPT 13µM*, HT1080-NT tox 10% and TDP1 cell CPT inconclusive.
`CN(C)c1ccc(CC2C(=O)Nc3ccccc32)cc1` (stereo unspecified) gave HT1080 IDH1KD tx 2%, KB-V1 MDR tox inactive, DT40 TDP1 no CPT inconclusive, HT1080-NT tox 3%, KB-3-1 tox inactive and TDP1 cell CPT inconclusive.
`CCOC(=O)c1ccc(N2C(=O)c3n[nH]c(-c4cccs4)c3C2c2cccc(F)c2)cc1` (stereo unspecified) gave DT40 TDP1 no CPT 18µM* and TDP1 cell CPT inconclusive.
`CC(C)C[C@@H](CN1CCCC1CN1C(=S)NC[C@@H]1Cc1ccccc1)N1C[C@H](Cc2ccc(O)cc2)N(CCc2ccccc2)C1=S` (stereo partly specified) gave HT1080 IDH1KD tx -1%, KB-V1 MDR tox inconclusive, DT40 TDP1 no CPT inconclusive, HT1080-NT tox inconclusive, KB-3-1 tox inconclusive and TDP1 cell CPT 18µM*.
CC(=O)N1Cc2ccccc2CC1C(=O)NCc1ccccc1F (stereo unspecified) was read as HT1080 IDH1KD tx 21%, KB-V1 MDR tox inactive, DT40 TDP1 no CPT -5%, HT1080-NT tox 27%, KB-3-1 tox inactive and TDP1 cell CPT -5%.
`Cc1ccc(NC(=O)CSc2nnc(C)n3c2cc2sccc23)c(C)c1` gave DT40 TDP1 no CPT -17% and TDP1 cell CPT -21%.
Screening COC(=O)c1c(SC)nc2ccccc2c1OCc1ccccc1C returned KB-V1 MDR tox inactive, DT40 TDP1 no CPT 13µM*, KB-3-1 tox inactive and TDP1 cell CPT inconclusive.
COc1ccc(C(=O)N2CCOC2CNC(=O)C(=O)NCc2ccccc2)cc1 (stereo unspecified) was read as HT1080 IDH1KD tx -1%, KB-V1 MDR tox inactive, DT40 TDP1 no CPT inconclusive, HT1080-NT tox -3%, KB-3-1 tox inactive and TDP1 cell CPT 9%.
`COc1cccc(C2=NOC(C(=O)N3CCN(Cc4ccccc4)CC3)C2)c1OC` (stereo unspecified) gave HT1080 IDH1KD tx 1%, KB-V1 MDR tox 5.8µM*, DT40 TDP1 no CPT inconclusive, HT1080-NT tox 0%, KB-3-1 tox inactive and TDP1 cell CPT inconclusive.
`Cc1ccc(-c2noc(CCC(=O)NCC3CCCO3)n2)cc1` (stereo unspecified) gave HT1080 IDH1KD tx -23%, KB-V1 MDR tox 21µM*, DT40 TDP1 no CPT -9%, HT1080-NT tox -14%, KB-3-1 tox inactive and TDP1 cell CPT -10%.
Screening CC1(C)Cc2cccc(OCC(=O)OCC(=O)NCc3ccccc3)c2O1 returned HT1080 IDH1KD tx -3%, KB-V1 MDR tox inconclusive, DT40 TDP1 no CPT -15%, HT1080-NT tox 2%, KB-3-1 tox inactive and TDP1 cell CPT -9%.
COc1ccc(S(=O)(=O)NCc2ccccn2)c(C)c1C was read as HT1080 IDH1KD tx 15%, KB-V1 MDR tox inactive, DT40 TDP1 no CPT inconclusive, HT1080-NT tox 15%, KB-3-1 tox inactive and TDP1 cell CPT -14%.
Screening CCOC(=O)c1ccc(S(=O)(=O)Nc2ccc(N3CCOCC3)cc2)cc1 returned HT1080 IDH1KD tx 0%, KB-V1 MDR tox inactive, DT40 TDP1 no CPT inconclusive, HT1080-NT tox 0%, KB-3-1 tox inactive and TDP1 cell CPT 21µM*.
For Cc1ccc(C)c(CN2CCCN(CC(=O)Nc3ccc(C)c(C)c3)S2(=O)=O)c1 the results were KB-V1 MDR tox inactive, DT40 TDP1 no CPT 16µM*, KB-3-1 tox inactive and TDP1 cell CPT inconclusive.
